This note sets out measurements from PubChem BioAssay (NCATS).

The target of assay [1] is Lysosomal acid glucosylceramidase (Homo sapiens) (UniProt P04062). Put plainly: Glucocerebrosidase-p2 (AID 348; in the data active means potency below about 10 µM; further: potency means the concentration at half of the fitted maximal effect). As to conditions: purified GBA, blue fluorogenic substrate, 40 min. Put shortly: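 Compounds titrated from 0.6 nM upwards against 0.2 nM enzyme in pH 5.9 citric acid/KH2PO4, taurocholate, tween-20; blue fluorogenic substrate 80 uM, 40 min room temperature, stopped and read Ex 365/Em 440 for AC50.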

A short description of assay [2]: AP1 Signaling Pathway (AID 357).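 Further: ME-180 reporter cells stimulated with EGF at its EC50 level; on the % scale 0 is the no-effect control and ±100 the full control effect.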 As to conditions: ME-180 AP-1-bla reporter, EGF-induced, beta-lactamase ratio, 5 h; at 7.69 µM (top of the series) unless noted. In outline:
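Titration-series screen for positive or negative modulators of EC50 EGF-induced signaling in ME-180 cells carrying an AP-1-driven beta-lactamase reporter. After 5 hours at 37 degrees Celsius, CCF4 460nm/530nm emission ratio gave %Activity; AC50 values derived.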

The target in assay [3] is Cytochrome P450 1A2 (Homo sapiens) (UniProt P05177). The experiment in a line: p450-cyp1a2 (AID 410; calls by dose curve; further: potency means the concentration at half of the fitted maximal effect;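 on activity change, negative = inhibition: -100% = full effect of reference inhibitor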). As to conditions: recombinant CYP1A2, luciferin-ME demethylation, luminescence; series mostly up to 57 µM. In outline: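 Inhibition was calculated relative to 57 uM furafylline (full inhibition). The reaction used human CYP1A2 at 20nM with Luciferin-ME at its Km, 100uM, driven by an NADPH-regenerating system for 60 min at room temperature.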

Assay [4] is described as follows: NFAT Signaling Pathway (AID 444).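 Further: carbachol stimulus at about its EC50 of 1 µM final; on the % scale 0 is the no-effect control and ±100 the full control effect.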 As to conditions: Jurkat NFAT-bla M1, carbachol, beta-lactamase ratio, 5 h; at 7.69 µM (top of the series) unless noted. In outline:
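Jurkat cells with NFAT-driven β-lactamase reporter and co-expressed M1 receptor, stimulated with carbachol (final 1 uM, ~EC50), compound titration, 5 h at 37 °C. CCF4 loaded 1 h at RT; 460/530 nm ratio gave %activity and AC50.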

The nature of assay [5]: Stat Signaling Pathway (AID 446).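 Further: ME-180 cervical cancer cells given 40 pM IL-6 alongside compound; SIE-controlled beta-lactamase reporter measured as 460/530 nm FRET emission ratio; on the % scale 0 is the no-effect control and ±100 the full control effect.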 As to conditions: ME-180 (cervical carcinoma) SIE beta-lactamase reporter, IL-6 stimulated, 5 h; at 7.69 µM (top of the series) unless noted. In outline:
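ME-180 SIE-bla cells; overnight plating; cpd + IL-6 40 pM, 5 h, 37 C; LiveBLAzer 2.5 h RT; 460/530 nm emission ratio. Normalized to 300 pM IL-6 and 125 nM JAK inhibitor controls.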

Assay [6] concerns the target Glucocorticoid receptor (Homo sapiens) (UniProt P04150). Put plainly: GR-EFC Redistribution (AID 451; calls by dose curve; further: potency means the concentration at half of the fitted maximal effect). As to conditions: CHO-K1 GR-EFC translocation, beta-gal luminescence, 2 h. In outline:
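CHO-K1 cells expressing nuclear EA and GR-ED fragments of b-gal; compounds titrated up to 46 uM final, 2 h at 37 C. GR nuclear translocation read as complemented b-gal luminescence after 1 h RT detection.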

For assay [7], the target named is Mitogen-activated protein kinase 10 (Mus musculus) (UniProt Q61831). Put plainly: JNK3 AlphaScreen Assay (AID 530).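 Further: kinase came from lysate of stimulated human HepG2 cells; signal reports phosphorylation of biotinylated GST-cJun 1-79 at Ser73 with 10 µM ATP; on the % scale 0 is the no-effect control and ±100 the full control effect.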 The following applies: JNK3 lysate, c-Jun phosphorylation; series mostly up to 57.1 µM. Put shortly: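 qHTS format: compounds tested as titrations against IL-1beta/TNF-alpha-activated HepG2 lysate JNK3 with biotin-GST-cJun substrate and 10 uM ATP at room temperature. Loss of anti-phospho-cJun AlphaScreen signal indicates inhibition.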
(In Alpha technology, singlet oxygen from a donor bead excites a nearby acceptor bead.)

Assay [8] deals with 3',5'-cyclic-AMP phosphodiesterase 4B (Homo sapiens) (UniProt Q07343). Put plainly: qHTS Assay for Inhibitors of PDE-IV (AID 607; active means well fitted activation curve with a large enough effect in the main read-out, with a control signal flat, not every such curve was filed as active; further: % of control where 0% means no effect). As to conditions: HEK293 ACTOne CNG channel cells, membrane potential fluorescence; series mostly up to 22.9 µM. In outline:
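ACTOne HEK293 cells carry a modified cAMP-gated CNG channel and express endogenous PDE4; plated 1000 cells/well, compounds up to 22.9 uM final. Membrane-potential dye fluorescence (ex 535/em 590) was read; parental cells received 10 uM forskolin + 100 uM RO 20-1724.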
For orientation: In qHTS, concentration-response curves come from the screen itself.

Assay [9] can be described thus: qHTS Assay for Lipid Storage Modulators (AID 1519; calls by dose curve). The following applies: Drosophila S3 cells, BODIPY lipid droplet/cell ratio, laser cytometry, cells loaded with oleic acid; for activity change, negative = inhibition: at 57.5 µM (top of the series). In outline:
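Cells seeded at 5,000 per well were treated with compounds over a concentration series and loaded with oleic acid (400 uM, as added). Lipid droplet fluorescence (488 nm excitation, 500-530 nm channel) was read by laser-scanning cytometry and normalized to 20 uM Triacsin C.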

Assay [10] in a line: Primary qHTS for small molecule stabilizers of the endoplasmic reticulum resident proteome: Secreted ER Calcium Modulated Protein (SERCaMP) assay (AID 1508630; active means well fitted inhibition curve with a large enough effect; further: on the % scale 0 is the no-effect control and ±100 the full control effect). The following applies: SH-SY5Y GLuc-SERCaMP (Gaussia luciferase released on ER calcium loss) secretion, thapsigargin, luminescence; series mostly up to 38.4 µM. In outline:
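GLuc-SERCaMP-expressing SH-SY5Y cells, pretreated 16 h with compound, are challenged with thapsigargin to empty ER calcium stores; after 4 h, coelenterazine is added directly to the medium and luminescence is imaged.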

Assay [11] deals with Cytochrome P450 2C9 (Homo sapiens) (UniProt P11712). Put plainly: qHTS Assay for Inhibitors and Substrates of Cytochrome P450 2C9 (AID 883; active means well fitted inhibition curve with a large enough effect; further: on the % scale 0 is the no-effect control and ±100 the full control effect; nearly all actives have a fitted effect of over 60% in size). The following applies: recombinant CYP2C9, luciferin-H luminescence, 60 min; series mostly up to 57.1 µM. In outline:
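Human CYP2C9 (10nM) with Luciferin-H at 100uM (its KM) in 25mM KPO4; compound preincubated 10 min at 37C, then NADPH regeneration for 60 min at 37C. Luciferin read by luminescence after detection reagent; normalized to 57uM sulphaphenazole as full inhibition.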

Assay [12] addresses Cytochrome P450 3A4 (Homo sapiens) (UniProt P08684). The experiment in a line: qHTS Assay for Inhibitors and Substrates of Cytochrome P450 3A4 (AID 884; active means well fitted inhibition curve with a large enough effect; further: on the % scale 0 is the no-effect control and ±100 the full control effect; nearly all actives have a fitted effect of over 50% in size). The following applies: recombinant CYP3A4, Luciferin-PPXE luminescence; series mostly up to 57.1 µM. Put shortly: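 20 nM human CYP3A4 with 25 uM Luciferin-PPXE (at KM) in 200 mM KPO4, preincubated 10 min with compound; NADPH regeneration started a 60 min RT reaction. Luciferin detected by luminescence, normalized to 57 uM ketoconazole as full inhibition.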

Assay [13] addresses Cytochrome P450 2D6 (Homo sapiens) (UniProt P10635). Put plainly: qHTS Assay for Inhibitors and Substrates of Cytochrome P450 2D6 (AID 891; active means well fitted inhibition curve with a large enough effect;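 further: luciferin methyl ether substrate demethylated by CYP2D6 with NADPH regeneration; on the % scale 0 is the no-effect control and ±100 the full control effect; nearly all actives have a fitted effect of over 60% in size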). The following applies: recombinant CYP2D6, luciferin-ME EGE luminescence; series mostly up to 57.1 µM. In outline: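 Human CYP2D6 (5 nM) with 30 uM Luciferin-ME EGE (at Km) in 100 mM KPO4, compound preincubated 10 min, then NADPH regeneration system for 60 min at room temperature. Luciferin read by luminescence; normalized to 1.43 uM quinidine.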

Assay [14] deals with Cytochrome P450 2C19 (Homo sapiens) (UniProt P33261). The experiment in a line: qHTS Assay for Inhibitors and Substrates of Cytochrome P450 2C19 (AID 899; active means well fitted inhibition curve with a large enough effect; further: on the % scale 0 is the no-effect control and ±100 the full control effect; nearly all actives have a fitted effect of over 60% in size). The following applies: recombinant CYP2C19, luciferin-H EGE luminescence; series mostly up to 57.1 µM. Put shortly: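 5 nM human CYP2C19 with 10uM Luciferin-H EGE (at KM) in 50mM KPO4, compound preincubated 10 min at 37C, then NADPH regeneration for 60 min at 37C. Luciferin read by luminescence after detection reagent; normalized to 57uM ketoconazole as full inhibition.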

The mark [15] stands for this setting: measured here: cell count channel max response.
Setting [16] is: measured here: lipid channel max response.

SMILES strings stand for the structures. Results filed as inconclusive are left out. Activity calls are given as the source filed them. Unless noted, the call rests on the fitted dose curve; in most records, active means well fitted curve in either direction with a large enough effect (not every such curve was filed as active); inconclusive means small, poorly fitted or top-dose-only effect, or another doubt; inactive means flat fitted curve, though single readings scatter.

Chain of Lysosomal acid glucosylceramidase (Homo sapiens) (P04062 whole entry, looked up): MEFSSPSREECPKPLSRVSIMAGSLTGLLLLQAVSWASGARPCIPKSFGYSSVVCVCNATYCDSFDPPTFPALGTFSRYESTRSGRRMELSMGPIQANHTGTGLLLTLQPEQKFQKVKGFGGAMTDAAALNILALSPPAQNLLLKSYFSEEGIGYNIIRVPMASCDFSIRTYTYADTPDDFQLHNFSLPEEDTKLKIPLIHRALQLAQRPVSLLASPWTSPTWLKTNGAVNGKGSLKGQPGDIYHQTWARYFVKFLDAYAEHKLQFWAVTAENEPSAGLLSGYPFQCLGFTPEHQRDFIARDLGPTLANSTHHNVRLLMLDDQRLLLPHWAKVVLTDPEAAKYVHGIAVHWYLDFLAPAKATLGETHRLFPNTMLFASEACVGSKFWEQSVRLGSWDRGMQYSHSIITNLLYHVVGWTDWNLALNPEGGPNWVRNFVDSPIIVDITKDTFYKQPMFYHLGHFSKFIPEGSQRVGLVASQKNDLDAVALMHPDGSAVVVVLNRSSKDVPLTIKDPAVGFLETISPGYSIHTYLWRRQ
Chain of Glucocorticoid receptor (Homo sapiens) (P04150 whole entry, looked up, the tested form may be a part): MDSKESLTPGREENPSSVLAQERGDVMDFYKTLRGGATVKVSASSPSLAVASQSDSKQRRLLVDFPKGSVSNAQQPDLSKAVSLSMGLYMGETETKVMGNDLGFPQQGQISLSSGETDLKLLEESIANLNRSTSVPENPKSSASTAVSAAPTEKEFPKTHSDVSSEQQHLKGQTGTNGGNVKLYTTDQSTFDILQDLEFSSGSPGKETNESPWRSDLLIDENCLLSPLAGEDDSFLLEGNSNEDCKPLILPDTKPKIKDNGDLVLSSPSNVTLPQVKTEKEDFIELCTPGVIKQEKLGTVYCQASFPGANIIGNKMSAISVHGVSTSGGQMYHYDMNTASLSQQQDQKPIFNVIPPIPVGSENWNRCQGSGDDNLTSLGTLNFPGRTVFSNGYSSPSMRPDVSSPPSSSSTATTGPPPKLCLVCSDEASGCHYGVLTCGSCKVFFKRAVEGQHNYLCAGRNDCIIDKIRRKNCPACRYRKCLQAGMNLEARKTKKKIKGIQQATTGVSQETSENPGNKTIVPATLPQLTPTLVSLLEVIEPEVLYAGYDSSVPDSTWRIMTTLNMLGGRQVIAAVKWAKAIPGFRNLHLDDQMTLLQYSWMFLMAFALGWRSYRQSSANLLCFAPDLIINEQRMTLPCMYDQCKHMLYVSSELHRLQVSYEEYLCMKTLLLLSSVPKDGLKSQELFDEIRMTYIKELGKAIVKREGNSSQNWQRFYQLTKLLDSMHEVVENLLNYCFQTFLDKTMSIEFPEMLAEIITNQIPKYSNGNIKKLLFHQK
Chain of Cytochrome P450 2C9 (Homo sapiens) (P11712 whole entry, looked up): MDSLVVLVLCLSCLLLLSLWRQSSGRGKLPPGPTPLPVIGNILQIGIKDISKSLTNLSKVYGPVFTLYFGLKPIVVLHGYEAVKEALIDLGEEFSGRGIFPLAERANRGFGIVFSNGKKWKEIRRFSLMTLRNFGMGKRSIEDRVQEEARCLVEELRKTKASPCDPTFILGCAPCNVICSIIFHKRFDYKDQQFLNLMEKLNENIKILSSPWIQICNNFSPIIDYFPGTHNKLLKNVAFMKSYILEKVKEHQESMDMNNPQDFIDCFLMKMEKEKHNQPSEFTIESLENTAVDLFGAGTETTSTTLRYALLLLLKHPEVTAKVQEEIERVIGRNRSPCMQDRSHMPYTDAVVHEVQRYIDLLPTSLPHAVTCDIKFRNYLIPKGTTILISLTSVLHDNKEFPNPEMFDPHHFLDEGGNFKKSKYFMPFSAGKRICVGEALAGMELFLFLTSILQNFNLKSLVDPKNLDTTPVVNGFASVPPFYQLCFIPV
Chain of Cytochrome P450 1A2 (Homo sapiens) (P05177 whole entry, looked up): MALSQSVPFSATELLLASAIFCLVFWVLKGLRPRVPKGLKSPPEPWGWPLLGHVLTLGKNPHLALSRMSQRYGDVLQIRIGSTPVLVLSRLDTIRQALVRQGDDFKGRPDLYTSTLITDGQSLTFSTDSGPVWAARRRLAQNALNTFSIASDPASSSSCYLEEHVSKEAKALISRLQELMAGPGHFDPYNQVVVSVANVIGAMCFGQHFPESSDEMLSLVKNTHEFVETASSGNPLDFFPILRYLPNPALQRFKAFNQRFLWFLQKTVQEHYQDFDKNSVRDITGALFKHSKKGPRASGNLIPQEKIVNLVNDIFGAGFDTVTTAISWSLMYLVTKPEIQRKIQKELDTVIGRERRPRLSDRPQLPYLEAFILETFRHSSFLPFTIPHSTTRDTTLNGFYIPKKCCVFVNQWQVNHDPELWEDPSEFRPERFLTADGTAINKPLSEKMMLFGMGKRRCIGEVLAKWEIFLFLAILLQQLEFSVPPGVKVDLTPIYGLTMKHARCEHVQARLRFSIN
Chain of 3',5'-cyclic-AMP phosphodiesterase 4B (Homo sapiens) (Q07343 whole entry, looked up): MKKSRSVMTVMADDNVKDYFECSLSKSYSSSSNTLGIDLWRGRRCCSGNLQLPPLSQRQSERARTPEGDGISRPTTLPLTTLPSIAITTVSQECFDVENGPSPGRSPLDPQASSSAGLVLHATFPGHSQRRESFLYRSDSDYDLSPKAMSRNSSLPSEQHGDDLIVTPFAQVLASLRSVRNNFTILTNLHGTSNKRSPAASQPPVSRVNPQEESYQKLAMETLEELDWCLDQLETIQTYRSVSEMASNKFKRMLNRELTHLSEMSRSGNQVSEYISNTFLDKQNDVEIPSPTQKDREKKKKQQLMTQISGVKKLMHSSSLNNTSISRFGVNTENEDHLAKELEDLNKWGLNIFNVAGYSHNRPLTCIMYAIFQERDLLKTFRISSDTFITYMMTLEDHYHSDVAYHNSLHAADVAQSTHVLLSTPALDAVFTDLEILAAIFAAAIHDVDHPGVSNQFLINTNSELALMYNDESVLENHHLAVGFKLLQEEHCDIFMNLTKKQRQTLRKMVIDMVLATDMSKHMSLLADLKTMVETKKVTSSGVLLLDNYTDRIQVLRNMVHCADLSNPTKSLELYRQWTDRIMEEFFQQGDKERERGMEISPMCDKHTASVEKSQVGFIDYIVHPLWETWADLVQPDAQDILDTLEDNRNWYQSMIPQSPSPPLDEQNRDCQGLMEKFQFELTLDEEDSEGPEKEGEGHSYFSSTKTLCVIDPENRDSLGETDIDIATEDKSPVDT
Chain of Cytochrome P450 3A4 (Homo sapiens) (P08684 whole entry, looked up): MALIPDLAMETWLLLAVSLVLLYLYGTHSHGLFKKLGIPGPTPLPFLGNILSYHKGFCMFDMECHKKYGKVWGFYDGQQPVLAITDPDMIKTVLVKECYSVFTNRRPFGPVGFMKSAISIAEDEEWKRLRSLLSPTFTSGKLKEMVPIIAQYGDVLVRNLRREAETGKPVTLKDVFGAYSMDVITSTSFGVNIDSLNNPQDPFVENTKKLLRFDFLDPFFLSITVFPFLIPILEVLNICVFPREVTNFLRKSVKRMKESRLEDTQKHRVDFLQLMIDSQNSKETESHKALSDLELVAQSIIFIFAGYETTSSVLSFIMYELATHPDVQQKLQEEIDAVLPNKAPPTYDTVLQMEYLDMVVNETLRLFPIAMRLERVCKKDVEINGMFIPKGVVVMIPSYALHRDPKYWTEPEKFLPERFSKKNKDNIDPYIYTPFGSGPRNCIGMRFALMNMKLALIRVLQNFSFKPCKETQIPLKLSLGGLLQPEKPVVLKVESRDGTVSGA
Chain of Cytochrome P450 2C19 (Homo sapiens) (P33261 whole entry, looked up): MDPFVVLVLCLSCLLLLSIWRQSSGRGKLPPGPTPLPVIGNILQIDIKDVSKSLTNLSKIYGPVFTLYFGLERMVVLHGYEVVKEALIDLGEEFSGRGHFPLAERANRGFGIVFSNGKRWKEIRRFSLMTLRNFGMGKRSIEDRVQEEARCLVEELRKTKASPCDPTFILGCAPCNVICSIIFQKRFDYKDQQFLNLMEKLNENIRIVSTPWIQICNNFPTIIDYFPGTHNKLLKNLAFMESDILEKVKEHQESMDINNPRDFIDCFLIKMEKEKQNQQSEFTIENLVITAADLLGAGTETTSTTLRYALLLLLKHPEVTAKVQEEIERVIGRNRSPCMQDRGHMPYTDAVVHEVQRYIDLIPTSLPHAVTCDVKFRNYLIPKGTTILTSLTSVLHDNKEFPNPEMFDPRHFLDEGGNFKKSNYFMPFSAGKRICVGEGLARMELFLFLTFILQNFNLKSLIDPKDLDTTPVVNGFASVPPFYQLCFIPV
Chain of Cytochrome P450 2D6 (Homo sapiens) (P10635 whole entry, looked up): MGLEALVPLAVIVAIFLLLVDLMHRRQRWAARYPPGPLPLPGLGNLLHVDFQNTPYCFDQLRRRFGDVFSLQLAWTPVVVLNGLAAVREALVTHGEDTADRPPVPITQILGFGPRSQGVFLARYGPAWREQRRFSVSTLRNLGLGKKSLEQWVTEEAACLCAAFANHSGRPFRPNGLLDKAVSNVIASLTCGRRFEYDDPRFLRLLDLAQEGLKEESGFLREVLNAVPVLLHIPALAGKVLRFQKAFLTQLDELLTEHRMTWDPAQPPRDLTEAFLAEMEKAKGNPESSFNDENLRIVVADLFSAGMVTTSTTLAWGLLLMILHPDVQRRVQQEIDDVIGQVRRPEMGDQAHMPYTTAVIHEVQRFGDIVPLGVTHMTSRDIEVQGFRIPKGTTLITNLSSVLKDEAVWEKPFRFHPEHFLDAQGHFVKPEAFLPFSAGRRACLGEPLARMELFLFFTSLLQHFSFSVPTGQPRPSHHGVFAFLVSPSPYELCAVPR

Regarding `COCC(=O)N1CCC[C@@]2(CCN(C(=O)Nc3ccc(OC)cc3)C2)C1`, the Potency in assay [1] was > 11.4 µM (inactive); in [6], > 46 µM (inactive). The activity change, negative = inhibition in [2] was -7.62% (inactive); in [4] it was 11.4% (inactive); in assay [9], 0.357% (inactive). Moreover, the Potency result in assay [3], in assay [8] and in assay [10] was “inactive” throughout. Further, the activity, negative = inhibition in assay [5] was 6.35% (inactive). Moreover, the result in assay [7] was inactive. The max response in assay [9] (setting [15]) was 1.93%; in assay [9] (setting [16]), 5.76%.
Consider `COCC(=O)N1CCC2(CC1)CN(C(=O)Nc1cccc(C#N)c1)C2`, for which the Potency in [1] is > 11.4 µM (inactive); in [6], > 46 µM (inactive). Besides, the activity change, negative = inhibition in assay [2] was 12.3% (inactive); in assay [4] it was 9.29% (inactive); in assay [9], 1.93% (inactive). The Potency result in assay [3], in [8] and in assay [10] was “inactive” each time. The activity, negative = inhibition in assay [5] is 11.7% (inactive). Also, the call in assay [7] was inactive. For the same compound, the max response in [9] (setting [15]) was found to be 8.59%; in assay [9] (setting [16]) it was 11%.
Take `COCC(=O)N1CCC[C@@]2(CCN(C(=O)Nc3cccc(C#N)c3)C2)C1`: the Potency in [1] was > 11.4 µM (inactive); in assay [6] it was > 46 µM (inactive). For the same compound, the values for the activity change, negative = inhibition in assay [2], in assay [4] and in [9] were 0.866% (inactive), -2.97% (inactive) and 4.94% (inactive), respectively. The Potency result in assay [3], in [8], in [11], in [12], in [13] and in assay [14] was “inactive” throughout. Further, the Potency result in assay [10] is “inactive”. In addition, the activity, negative = inhibition in assay [5] was 2.49% (inactive). The compound was called inactive in assay [7]. In addition, the max response worked out at 13.7% in assay [9] (setting [15]) and 21.6% in assay [9] (setting [16]).
`O=C(Nc1ccccc1)N1CCC2(CC1)CCN(C(=O)c1cnccn1)CC2`: the Potency in assay [1] was > 11.4 µM (inactive); in assay [6] it was > 46 µM (inactive). For the same compound, the activity change, negative = inhibition was -8.59% (inactive) in [2], 11.9% (inactive) in assay [4] and 6.14% (inactive) in assay [9]. Moreover, the Potency entry in assay [3], in [8] and in [10] was “inactive” in each case. Further, in assay [5], the activity, negative = inhibition was 2.97% (inactive). In addition, the compound was called inactive in assay [7]. In addition, the figures for the max response in [9] (setting [15]) and in [9] (setting [16]) were 7.98% and 21.7%, respectively.
On to `CC(C)NC(=O)N1CC[C@@]2(CCCN(C(=O)Oc3ccccc3)C2)C1`, for which the results for the Potency in assay [1] and in assay [6] were > 11.4 µM (inactive) and > 46 µM (inactive), respectively. Besides, the results for the activity change, negative = inhibition in assay [2], in assay [4] and in [9] were 6.59% (inactive), -15.6% (inactive) and 1.37% (inactive), respectively. Besides, the Potency result in assay [3], in assay [8], in [11], in assay [12], in assay [13] and in [14] was “inactive” each time. In assay [10], the Potency result was “inactive”. Besides, the activity, negative = inhibition in assay [5] is -4.24% (inactive). The outcome in assay [7] was inactive. For the same compound, the max response in assay [9] (setting [15]) was 8.74%; in assay [9] (setting [16]) it was 17.3%.
With `Cc1noc(C)c1C(=O)N1CCC2(CCN(C(=O)NC(C)C)CC2)CC1`, the Potency in [1] is > 11.4 µM (inactive); in assay [3], 5.01 µM (active); in assay [6], > 46 µM (inactive). Besides, the activity change, negative = inhibition is -3.73% (inactive) in assay [2], 5.4% (inactive) in assay [4] and 4.44% (inactive) in [9]. Also, the activity, negative = inhibition in assay [5] is 3.31% (inactive). The compound was called inactive in [7]. Besides, the Potency entry in [8] and in [10] was “inactive” each time. The max response in assay [9] (setting [15]) was found to be 4.63%; in assay [9] (setting [16]) it was 11.9%.
In the case of `CS(=O)(=O)N1CCC2(CCN(c3ccccc3)CC2)CC1`, the values for the Potency in assay [1] and in [6] were > 11.4 µM (inactive) and > 46 µM (inactive), respectively. For the same compound, the activity change, negative = inhibition in [2] was 0.201% (inactive); in assay [4] it was -7.56% (inactive); in [9] it was 5.49% (inactive). In addition, the Potency entry in assay [3], in assay [8], in assay [11] and in assay [10] was “inactive” throughout. The activity, negative = inhibition in assay [5] is -0.282% (inactive). In addition, in [7], the compound was called inactive. The max response in assay [9] (setting [15]) is 20.7%; in [9] (setting [16]), 29.9%.
